# Data taken from PubChem BioAssay (Tox21).
# Values joined by “and” are separate entries in the source; they are usually repeats but may differ in a detail not shown here. Identical values can stand only once. Results filed as inconclusive are left out. Active and inactive are the calls of the source. Calls follow the shape of the dose curve; as a rule, active = well fitted cell-killing curve with a large enough effect in the repeat runs; inconclusive = weak or mixed curves, or effect the other way; inactive = no such curve, though single readings can be large or run the other way.
# Assay: qHTS assay for identifying genotoxic compounds that show differential cytotoxicity against isogenic chicken DT40 cell lines with known DNA damage response pathways - wild type cell line (AID 743012); also: nearly all actives have a fitted effect of over 60% in size
# Settings: DT40 wild type chicken cells viability, CellTiter-Glo, 40 h; series mostly up to 68.4 µM
# Excerpt: U.S. Tox21 Program National Center for Advancing Translational Sciences [NCATS] NIH Chemical Genomics Center [NCGC] U.S. Environmental Protection Agency [EPA] National Institutes of Environmental Health Sciences [NIEHS] National Toxicology Program [NTP] U.S. Food and Drug Administration [FDA] Tox21 Assay Overview: DNA repair pathways play a critical role in cellular homeostasis by repairing DNA damage induced by endogenous processes and xenobiotics. Isogenic chicken DT40 cell lines deficient in different DNA repair pathways can be used to identify genotoxic compounds and aid in characterizing the nature of the DNA damage induced. Two DNA repair-deficient cell lines with disrupted genes, Rad54/Ku70 or Rev3, were used to screen the Tox21 10K compound library. Possible genotoxicity was based on the presence of a significant increase in cytotoxicity in one or more of the DNA repair-deficient cell lines compared to that observed in the parental DNA repair-proficient cell line. CellTiter Glo viability assay (Promega, Madison, WI) was used to measure cell viability in these cells after compound treatment. This assay includes the data from the wild type cell line.
# Tox21 Assay Protocol Summary: 300 DT40 wild type cells in 5 uL/well were dispensed into white, solid-bottom 1536-well plates using a Multidrop Combi (ThermoFisher Scientific, Waltham, MA) dispenser. After the assay plates were incubated at 37 C/5% CO2 for approximately 0.5 hour, 23 nL of compounds dissolved in DMSO, positive controls or DMSO only was transferred into the assay plate by a pintool work station (Kalypsys, San Diego, CA). The assay plates were incubated at 37 C/5% CO2 for 40 hours. After 5 uL per well of CellTiter-Glo reagent was added into each well of the assay plates, the plates were incubated for 30 min at room temperature and the luminescence intensity of the plates was measured using a ViewLux (PerkinElmer, Shelton, CT) plate reader.
# Potency is read from the fitted curve at half-maximal effect.
row,Structure (SMILES),Potency
1,CCCCCCCCCCCCCCNCCO,11.9 µM (active)
2,COc1ccc2sc(C(=O)Nc3nnn[nH]3)c(OC(C)C)c2c1,30.5 µM (active)
3,C(=C/c1ccccc1)/c1ccccc1,inactive
4,COc1cccc(CCc2ccccc2OCC(CN(C)C)OC(=O)CCC(=O)O)c1 (stereo not given),8.41 µM (active)
5,CCCSS/C(CCO)=C(\C)N(C=O)Cc1cnc(C)nc1N,5.31 µM (active)
6,Cc1cc(Nc2ccc(O)cc2)ccc1N,15.3 µM (active)
7,C=C[C@](C)(O)CC[C@@H]1[C@@]2(C)CCCC(C)(C)[C@@H]2CC[C@@]1(C)O,24.3 µM (active)
8,Oc1c(Br)cc(Br)c2cccnc12,11.9 µM (active)
9,CCN=c1cc2oc3cc(NCC)c(C)cc3c(-c3ccccc3C(=O)OCC)c-2cc1C,484 nM (active) and 172 nM (active)
10,CC1=C(/C=C/C(C)=C/C=C/C(C)=C/C(=O)Nc2ccc(O)cc2)C(C)(C)CCC1,9.44 µM (active) and 22.2 µM (active)
11,CCCC(CC)CCCCCCCN (stereo not given),inactive
12,O=C1c2c(O)ccc([N+](=O)[O-])c2C(=O)c2c([N+](=O)[O-])ccc(O)c21,13.6 µM (active)
13,COc1ccccc1OCCNCC(O)COc1cccc2[nH]c3ccccc3c12 (stereo not given),26.6 µM (active)
14,O=C1NC2CCCCN2C12CCN(CCCN1c3ccccc3CCc3ccc(Cl)cc31)CC2 (stereo not given),9.44 µM (active)
15,CC(C)c1ccc(O)c(C(C)C)c1,54.5 µM (active)
16,Cc1c(C(=O)O)cccc1[N+](=O)[O-],62.1 µM (active)
17,NC(=O)C(=O)N/N=C/c1ccc([N+](=O)[O-])o1,10.6 µM (active)
18,CC(C)c1cccc(C(C)C)c1N1C(=O)c2ccc(O)cc2C1=O,8.63 µM (active)
19,C[C@@H]1CC[C@H]2C(C)(C)[C@H]3C[C@@]12CC[C@@]3(C)O,inactive
20,Clc1ccc(C(c2ccccc2Cl)C(Cl)Cl)cc1 (stereo not given),23.7 µM (active)

row,Structure (SMILES),Potency
1,Clc1ccc(C(Cn2ccnc2)OCc2c(Cl)cccc2Cl)c(Cl)c1 (stereo not given),11.4 µM (active)
2,CCN=C1C=CC(=C(c2ccc(N(CC)CC)cc2)c2ccc(N(CC)CC)cc2)c2ccccc21,0.0192 µM (active)
3,NC(=O)c1nc(-c2cccc(-c3cc(F)ccc3OCC(F)(F)C(F)(F)F)c2)n[nH]1,17.2 µM (active)
4,CC(=O)OC(OC(C)=O)c1ccc([N+](=O)[O-])o1,19.7 µM (active)
5,CCCCCCOc1ccc(O)cc1,6.11 µM (active)
6,C=CC(=O)OCCOCC(CC)(COCCOC(=O)C=C)COCCOC(=O)C=C,6.37 µM (active)
7,Clc1ccc(C(Cn2ccnc2)OCc2ccsc2Cl)c(Cl)c1 (stereo not given),7.5 µM (active)
8,CCCCCCCCCCCCCC[n+]1ccccc1,0.122 µM (active)
9,CCOC(=O)N1CCC(=C2c3ccc(Cl)cc3CCc3cccnc32)CC1,8.41 µM (active) and 8.63 µM (active)
10,S=C(SSSSSSC(=S)N1CCCCC1)N1CCCCC1,0.674 µM (active)
11,COc1cc(C=C2CCC/C(=C\c3ccc(O)c(OC)c3)C2=O)ccc1O,8.41 µM (active)
12,CCCCCCCC/C=C\CCCCCCCC(=O)N(C)CC(=O)O,21.7 µM (active)
13,CCc1cccc(C)c1,inactive
14,N[C@@H](CSSC[C@H](N)C(=O)O)C(=O)O,inactive
15,CN(C)c1ccc(N=NS(=O)(=O)O)cc1,22.9 µM (active)
16,CC(C)(C)C1=CC(=O)C=C(C(C)(C)C)C1=O,inactive
17,CCC(C)(C)c1cc(O)c(C(C)(C)CC)cc1O,17.2 µM (active)
18,N#CSCSc1nc2ccccc2s1,0.864 µM (active)
19,CC(CN(C)C)CN1c2ccccc2CCc2ccccc21 (stereo not given),11.4 µM (active)
20,Cn1cnc2ncnc(N)c21,inactive
